Screens from PubChem.
Hsp70 activator – Hsp70 transcriptional activators, primary screen, cell-based, HeLa, Hsp70 promoter luciferase, luminescence, 10 µM | HeLa Hsp70 promoter luciferase reporter; scaled: vehicle 0, proteasome-inhibitor control 100% | activation, % at 10 µM | hit rate 0.04% among 200,000 | AID 1203, 2008;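 active = activation above the mean across all tested compounds plus 3 SD, cutoff set per campaign, cut at about 5.5% in these data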;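 also: 100% = MG132 at 30 µM as the positive control and 0% = DMSO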
S1P4 agonist – S1P4 receptor agonists, primary screen, cell-based. Sphingosine 1-phosphate receptor 4 (Homo sapiens), O95977. S1P4-expressing cell line, agonist reporter assay. activation, % at 4.98 µM. hit rate 0.35% among 220,000. AID 1509, 2009; in the data active = activation above about 11%;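 also: 0% = DMSO vehicle and 100% = reference agonist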
Target sequence (O95977 whole entry, looked up): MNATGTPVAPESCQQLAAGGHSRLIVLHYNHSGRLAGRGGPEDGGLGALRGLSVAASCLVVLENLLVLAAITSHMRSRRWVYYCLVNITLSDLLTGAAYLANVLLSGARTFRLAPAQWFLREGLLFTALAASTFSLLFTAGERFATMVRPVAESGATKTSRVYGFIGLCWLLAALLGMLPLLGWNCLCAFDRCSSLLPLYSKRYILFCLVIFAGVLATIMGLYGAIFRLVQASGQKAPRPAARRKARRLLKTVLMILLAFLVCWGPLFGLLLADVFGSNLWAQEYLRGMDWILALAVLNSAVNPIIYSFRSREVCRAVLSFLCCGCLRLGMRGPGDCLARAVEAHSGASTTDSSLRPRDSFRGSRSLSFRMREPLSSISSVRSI
S1P4 antagonist – S1P4 receptor antagonists, primary screen, cell-based; S1P4-expressing cells, antagonist mode, reporter read-out; Sphingosine 1-phosphate receptor 4 (Homo sapiens), O95977; hit rate 0.26% among 220,000; inhibition, % at 4.98 µM; in the data active = inhibition above about 29%;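 also: 0% = wells stimulated with agonist and 100% = vehicle wells without agonist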
S1P3 antagonist – S1P3 receptor antagonists, primary screen, cell-based | CHO S1P3 NFAT-BLA reporter, FRET fluorescence, antagonist mode | inhibition, % at 4.98 µM | hit rate 0.27% among 170,000;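 active = inhibition above the plate cutoff, the mean inhibition of test wells on that plate plus 3 SD, cut at about 28% in these data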;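 also: cells challenged with S1P at its EC80 of 0.8 µM; blue over green emission ratio from cleaved BLA substrate after 4 h stimulation; 0% = S1P-stimulated wells and 100% = unstimulated DMSO-only wells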
AI-2 QS modul – Vibrio harveyi AI-2 quorum sensing modulators, primary screen, JMH597 strain, luminescence/OD600 ratio. Vibrio harveyi JMH597 AI-2 luminescence/OD600 ratio, 9 h; hits give low values; strain lacks LuxN and CqsS sensors; 0 = neutral-control median. activity change, % at 7.5 µM. hit rate 0.4% among 300,000. AID 2094, 2009; in the data active = activity change below about -75%, passing the limit was not always enough; inconclusive = no clear call, values can overlap the other calls;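 also: luminescence divided by OD600 gain over 9 h not by final OD600 alone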
JMH597 growth rt – Vibrio harveyi growth inhibition, confirmation, counter-screen for AI-2 quorum sensing project, JMH597 strain, OD600 absorbance | 9 h; lacks LuxN and CqsS sensors | AID 2726, 2010 | growth inhibition, % at 7.5 µM | shares compounds with AI-2 QS modul | hit rate 1% among 750;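 active = every replicate shows growth inhibition above 50%; inconclusive = at least half, but not all, replicates pass that cutoff; inactive = fewer than half of replicates pass it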
BB721 const-QS lum – luminescence inhibition in constitutive-on V. harveyi, confirmation, counter-screen for LuxS inhibitor project, strain BB721, luminescence readout | shares compounds with AI-2 QS modul | Vibrio harveyi BB721 luminescence, 9 h | inhibition, % at 7.5 µM | hit rate 95% among 750 | AID 2727, 2010;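 active = inhibition above about 80% in every replicate, not just on average, limit read from the data; inconclusive = at least half of replicates past the limit, but not all; inactive = fewer than half of replicates past the limit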
BB721 growth rt – growth inhibition of V. harveyi BB721, confirmation, cytotoxicity control for AI-2 quorum sensing inhibitors, strain BB721, absorbance OD600. shares compounds with AI-2 QS modul. Vibrio harveyi BB721 growth, 9 h. growth inhibition, % at 7.5 µM. hit rate 3% among 750;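 active = every replicate shows growth inhibition above 50%; inconclusive = at least half but not all replicates above 50% inhibition; inactive = under half of replicates above 50% inhibition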
AI-2 QS JMH597 – Vibrio harveyi AI-2 signaling luminescence modulation – JMH597 strain, confirmation. shares compounds with AI-2 QS modul. Vibrio harveyi JMH597 AI-2 quorum sensing luminescence, 9 h; luxN and CqsS knockout, AI-2 only. inhibition, % at 7.5 µM. hit rate 97% among 750;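 active = every replicate shows more than 75% inhibition of signal versus neutral control wells; inconclusive = half to three quarters of replicates exceed 75% inhibition; inactive = fewer than half of replicates exceed 75% inhibition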
Starred values were filed as active, the others as inactive; ? = inconclusive; . = no result given. The list is not random: actives were taken first. Their share in the collection is about 0.97%.

SMILES	Hsp70 activator	S1P4 agonist	S1P4 antagonist	S1P3 antagonist	AI-2 QS modul	JMH597 growth rt	BB721 const-QS lum	BB721 growth rt	AI-2 QS JMH597
CCOc1ccccc1C1C2=C(COC2=O)Nc2cc3c(cc21)OCO3 (stereo not drawn)	1	1	3	9	4	.	.	.	.
Cc1cccn2c(=O)c3cc(C(=O)NCc4cccnc4)c(=N)n(C(C)C)c3nc12	0	8	-24	.	16	.	.	.	.
COc1cccc(-n2nnnc2SCC(=O)Nc2ccccc2OC)c1	.	.	.	.	8	.	.	.	.
Cc1cccc(OCC(=O)Nc2cc(C)c(C)cc2O)c1	0	1	-7	-2	-16	.	.	.	.
CCOC(=O)c1sc(NC(=O)c2ccco2)nc1C	.	.	.	24	12	.	.	.	.
O=C(/C=C/c1ccccc1[N+](=O)[O-])Oc1ccccc1	.	.	.	.	-81*	-9	79*	14	88*
O=C(/C=C/c1ccccc1)NCc1ccc2c(c1)OCO2	.	.	.	.	-94*	-2	98*	2	98*
COc1cc(Cl)ccc1OCc1cc(C(=O)N(C)Cc2cccc3cnccc23)no1	.	.	.	.	26	.	.	.	.
Nc1cc(Nc2ccc(Br)cc2)nc(N)n1	.	1	-6	-12	-96*	13	99*	23	99*
CCOC(=O)c1ccc(NC(=O)CSc2nc3ncccc3[nH]2)cc1	0	0	-12	-3	-91*	31	97*	40	97*
O=C(Nc1ccc(Nc2ccccc2)cc1)c1cccc(F)c1	.	.	.	.	-77*	13	86*	1	90*
NS(=O)(=O)c1cccc(NC(=O)CSc2ncnc3ccccc23)c1	.	0	-3	1	-82*	5	85*	8	92*
O=C(Nc1ccc(Nc2ccccc2)cc1)c1ccccc1F	.	.	.	.	-86*	38	94*	20	94*
CN1CCN(S(=O)(=O)c2ccc(Oc3ccc(F)cc3Br)nc2)CC1	.	1	-2	0	19	.	.	.	.
CC(C)c1ccc(S(=O)(=O)N2CCN(C(=S)NCc3ccco3)CC2)cc1	0	0	-10	1	-96*	32	100*	-39	100*
CCOc1ccc(NS(=O)(=O)c2ccc(N)cc2)cc1	0	-2	3	.	?	34	99*	2	100*
CC1(c2ccccc2)NC(=O)N(CC(=O)Nc2ccc(C(N)=O)cc2)C1=O (stereo not drawn)	.	.	.	.	3	.	.	.	.
COc1cc(NC(=O)Cn2nnc(-c3ccccc3N)n2)cc(OC)c1	0	1	-9	-19	-89*	20	98*	19	98*
Cc1noc(C)c1CSCC(=O)N(C)CC(=O)Nc1ccc(Cl)c(C(F)(F)F)c1	.	.	.	.	-87*	13	95*	-4	96*
Cn1c(=O)c2c(ncn2CCOc2ccc(F)cc2)n(C)c1=O	.	.	.	.	4	.	.	.	.
O=C(Nc1ccc(Cl)cc1)Nn1cnc2ccccc2c1=O	.	.	.	.	-98*	2	100*	-13	100*
CC(=O)c1cccc(NC(=O)CSC(=O)c2ccccc2)c1	0	2	-23	12	-87*	11	95*	0	97*
COc1cccc(Oc2nc(N)ncc2[N+](=O)[O-])c1	.	.	.	.	27	.	.	.	.
O=C(Nc1ccc(-c2noc(CCc3ccccc3)n2)cc1)c1ccco1	0	-1	-19	23	-81*	50	91*	93*	93*
O=C(CN1C(=O)c2ccccc2C1=O)Nc1cccc([N+](=O)[O-])c1	0	0	0	-2	-95*	13	99*	-1	99*
SMILES	Hsp70 activator	S1P4 agonist	S1P4 antagonist	S1P3 antagonist	AI-2 QS modul	JMH597 growth rt	BB721 const-QS lum	BB721 growth rt	AI-2 QS JMH597
O=C(CN1CCOCC1)Nc1ccccc1Sc1ccc(Cl)cc1	0	-1	-15	3	23	.	.	.	.
O=C(c1cc(COc2ccc3ncccc3c2)on1)N1CCCC1	.	.	.	.	-13	.	.	.	.
O=C(c1ccco1)c1cn(CC(=O)N2CCCCCC2)c2ccccc12	1	1	3	-16	20	.	.	.	.
CC(=O)c1ccc(NC(=O)COC(=O)c2ccc(F)cc2F)cc1	.	.	.	.	-90*	14	97*	-13	98*
COc1ccccc1CNC(=O)c1ccc(S(=O)(=O)N(C)C)cc1	0	0	-33	-42	-80*	-5	84*	0	90*
Cc1cccc(NS(=O)(=O)c2ccc(-n3cccn3)cc2)c1C	.	.	.	.	15	.	.	.	.
CC(=O)Nc1ccc(C(=O)Cn2nnc3ccccc3c2=O)cc1	0	0	1	-7	19	.	.	.	.
O=C(N/N=C/c1ccc([N+](=O)[O-])cc1)c1cc2ccccc2o1	.	1	-25	-8	25	.	.	.	.
Cc1ccccc1-c1nc(CS(=O)CC(=O)NCCCN(C)c2ccccc2)c(C)o1 (stereo not drawn)	0	0	-17	6	31	.	.	.	.
COc1ccc2nc3sc(C(=O)N4CCN(C)CC4)cc3cc2c1	0	0	-17	-17	-86*	6	89*	-2	93*
CCc1nc(SCc2ccccc2C#N)n[nH]1	.	.	.	.	11	.	.	.	.
CC(C)(C)c1ccc(OCC(=O)NN2Cc3ccccc3C2=N)cc1	0	1	-24	13	-89*	12	?	-8	88*
CN(Cc1nccs1)C(=O)c1cc(COc2cccc3cnccc23)on1	.	.	.	.	-94*	27	97*	26	99*
CC(C)[C@H](NC(=O)[C@@H]1CSC2c3ccccc3C(=O)N21)C(=O)NC1CCCCC1 (stereo partly drawn)	.	.	.	.	16	.	.	.	.
COc1ccc(N2CC(C(=O)OCC(=O)NCc3ccccc3)CC2=O)cc1 (stereo not drawn)	0	1	1	.	28	.	.	.	.
CCCCn1c(N)c(N(CCOC)C(=O)CN(C)S(=O)(=O)c2ccc(F)cc2)c(=O)[nH]c1=O	.	.	.	.	25	.	.	.	.
Cc1cc(C(=O)Nn2cnc3ccccc3c2=O)ccc1[N+](=O)[O-]	0	2	-12	1	-86*	24	95*	11	97*
